Compound activity from PubChem.
In the library only some 2.2% were active in any assay of this set; here they are far more common.
PvdQ inh – blocks Pseudomonas aeruginosa PvdQ acylase activity. AID 488965. hit rate 0.063% among 340,000. purified PvdQ acylase, fluorescence plate reader. inhibition, % at 10 µM; in the data active means inhibition above about 30%, passing the limit was not always enough; inconclusive means no clear call, values can overlap the other calls
C2C12 statin – protects C2C12 myotubes from simvastatin toxicity; ATP luminescence, 48 h; scaled: DMSO 0, geranylgeraniol control 100; rescue of ATP level, % at 7.49 µM; hit rate 0.78% among 330,000; AID 602340;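 active means mean ATP rescue above about 67%, or every replicate alone reaching that limit, limit read from the data, passing the limit was not always enough; inconclusive means no clear call, values can overlap the other calls; inactive means mean under the limit and some replicate under it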;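 further: myotubes were challenged with 10 µM simvastatin during compound exposure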
PGC1a acetyl inh – lowers PGC1a acetylation signal in U2OS cells; AID 651687; hit rate 0.17% among 350,000; inhibition, % at 15.6 µM; AlphaScreen anti-acetyl-lysine; with virally co-expressed GCN5 acetyltransferase;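 active means every replicate shows inhibition of at least 40%; inconclusive means mean inhibition at least 40% but some replicate below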
DENV2 CPE rescue – DENV2-induced cell death inhibition; DENV2-infected cells, cytopathic effect rescue, plate reader; CPE inhibition, % at 9.99 µM; hit rate 1.7% among 350,000; AID 651640; in the data active means CPE inhibition above about 20%, passing the limit was not always enough; inconclusive means no clear call, values can overlap the other calls; tested in BHK-21 cells
miR-122 sensor – inhibitors of miR-122 in Huh7 cells; activation (reporter increase), % at 12.5 µM; hit rate 0.3% among 340,000; Huh7 miR-122 Renilla luciferase sensor, 48 h; neutral wells = 0, positive control = 100;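 active means mean replicate activation score at least 90 and every replicate individually at or above 90; inconclusive means only one of the two criteria met; inactive means neither criterion met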;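 further: higher luciferase means less miR-122 activity so hits act as miR-122 inhibitors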
Hits are given with their value; i = inactive; ? = inconclusive; nt = no result given; ! = not confirmed by another sample; [ ] = dose if it differs, or a comment.

SMILES	PvdQ inh	C2C12 statin	PGC1a acetyl inh	DENV2 CPE rescue	miR-122 sensor
O=C(CN1CCOCC1)N1CCCCN2[C@H](CO)[C@@H](c3ccc(-c4ccccc4)cc3)[C@H]2C1	nt	i	i	54.4	i
Cc1ccc(NC(=O)C(=S)NCc2ccco2)cc1	i	135	i	nt	i
C[C@@H]1CN([C@@H](C)CO)C(=O)c2cc(NC(=O)Nc3ccc(C(F)(F)F)cc3)ccc2O[C@@H](C)CCCCO[C@@H]1CN(C)C(=O)NC1CCCCC1	nt	nt	i	60	i
COc1ccc(C#Cc2ccc3c(c2)[C@H]2[C@H](CCN2C(=O)c2ccccn2)[C@H](CO)N3)cc1	nt	nt	i	i	nt
COc1ccc2c3c(n(C)c2c1)[C@H](CO)N(Cc1ccccc1F)CC31CN(C(C)=O)C1	nt	nt	i	i	nt
C[C@H](CO)N1C[C@H](C)[C@@H](CN(C)Cc2cccnc2)OCc2ccccc2-c2c(n(C)c3ccccc23)C1=O	nt	nt	i	i	nt
Cc1ccc(Cl)cc1NC(=O)CCC(=O)O	i	nt	nt	i	nt
COc1ccc(C(=O)Nc2ccc3c(c2)OC[C@H](C)NC[C@H](C)[C@H](OC)CN(C)C3=O)cc1	nt	i	i	i	i
Cc1onc(-c2ccccc2)c1C(=O)Nc1ccc2c(c1)OCCO2	i	i	i	i	i
COc1ccc(S(=O)(=O)Nc2cccc3c2O[C@@H](CN(C)C(=O)Nc2ccc(F)cc2)[C@H](C)CN([C@@H](C)CO)C3=O)cc1	nt	i	i	i	i
CCCN(C)C[C@@H]1OCCCC[C@@H](C)Oc2ccc(NC(=O)Nc3ccc(C(F)(F)F)cc3)cc2C(=O)N([C@H](C)CO)C[C@@H]1C	nt	nt	i	28	i
C[C@@H]1CN([C@H](C)CO)C(=O)c2cc(C#CC(C)(C)O)cnc2O[C@@H]1CN(C)C(=O)C1CCC1	nt	nt	i	i	nt
O=C(C[C@H]1CC[C@@H](NS(=O)(=O)c2ccc(F)cc2)[C@H](CO)O1)NCc1ccccc1F	nt	nt	i	i	nt
COc1ccc(NC(=O)Nc2ccc3c(c2)C(=O)N([C@@H](C)CO)C[C@H](C)[C@@H](CN(C)C(=O)Cc2ccccc2)OCCCC[C@@H](C)O3)cc1	nt	nt	i	i	i
COc1ccc(S(=O)(=O)Nc2ccc3c(c2)CC(=O)N([C@H](C)CO)C[C@H](C)[C@H](CN(C)S(=O)(=O)c2ccc(F)cc2)O3)cc1	nt	i	i	nt	i
CCCNC(=O)C[C@H]1CC[C@H]2[C@@H](COC[C@@H](O)CN2C(=O)Nc2ccccc2OC)O1	nt	i	i	44	i
C[C@@H]1CN([C@@H](C)CO)C(=O)Cc2cc(NC(=O)CCC(F)(F)F)ccc2O[C@@H]1CN(C)CC1CC1	nt	i	i	42	i
O=C(CSC(=S)N1CCCCC1)Nc1ncc2c(n1)CC(c1ccco1)CC2=O (stereo not given)	i	nt	i	i	i
Cc1noc(C)c1NC(=O)Nc1ccc2c(c1)C(=O)N([C@@H](C)CO)C[C@@H](C)[C@@H](CN(C)C)OCCCC[C@@H](C)O2	nt	i	i	84	i
COc1ccccc1-c1ccc([C@H]2[C@@H](CO)N3CCCCN(C(=O)c4ccncc4)C[C@H]23)cc1	nt	nt	i	i	i
C[C@@H]1CN([C@H](C)CO)C(=O)c2cc(NC(=O)c3ccccc3)ccc2O[C@@H](C)CCCCO[C@H]1CN(C)Cc1ccccc1	nt	nt	i	i	i
Cc1noc(C)c1NC(=O)Nc1cccc2c1O[C@H](CN(C)S(=O)(=O)c1ccc(F)cc1)[C@@H](C)CN([C@@H](C)CO)C2=O	nt	i	i	32.5	i
C[C@@H]1CN([C@H](C)CO)S(=O)(=O)c2ccc(C3=CCCC3)cc2O[C@@H]1CN(C)Cc1cccnc1	nt	i	i	i	i
c1ccc(CNc2ncnc3nc[nH]c23)nc1	i	i	i	i	i
COCC(=O)N1CCCCN2[C@H](C1)[C@@H](c1ccc(C#Cc3ccccc3)cc1)[C@@H]2CO	nt	i	i	28	i
SMILES	PvdQ inh	C2C12 statin	PGC1a acetyl inh	DENV2 CPE rescue	miR-122 sensor
O=C(c1cccnc1)N1CC2(C1)[C@H](c1ccccc1)[C@H](CO)N2Cc1ccncc1	nt	nt	i	i	nt
CC[C@]12c3[nH]c4ccccc4c3CCN1C(=O)C(CC(=O)NCCc1ccccn1)C[C@@H]2C(=O)N1CCN(C(=O)c2ccco2)CC1 (stereo not given in full)	i	i	nt	i	nt
C#CCOCCOCCOCCNc1nc(N2CCOCC2)nc(N2CCN(C(=O)CCCCCCCCCCNC(=O)[C@@H]([C@H](C)CC)n3cc(CCCCCN)nn3)CC2)n1	i	99	i	i	i
CC(C)(C)OC(=O)N[C@H]1C=C[C@@H](CC(=O)OCC(F)(F)F)C1	nt	nt	nt	36	nt
COc1ccc(C(=O)c2nc3c(n2O)CCCC3)cc1OC	i	122	i	nt	i
O=C(OCc1cnc(Cl)s1)c1cccs1	i	i	94	i	i
COc1ccc2c3c(n(C)c2c1)[C@@H](CO)N(Cc1ccccc1F)CC31CCN(CC2CC2)CC1	nt	nt	i	i	nt
CC(C)CC#Cc1ccc2c(c1)O[C@@H](CN(C)C(=O)C1CCC1)[C@@H](C)CN([C@H](C)CO)S2(=O)=O	nt	i	i	i	157[16.7 µM]
